Consider 31 compounds from PubChem BioAssay (NCATS).

Records with an inconclusive call do not appear. Entries that show only a call come without a potency. The source made the active and inactive calls. Unless noted, calls follow the shape of the dose curve; as a rule, active = well fitted curve in the direction sought with a large enough effect; inconclusive = small, poorly fitted or top-dose-only effect, or another doubt; inactive = no such curve, though single readings can be large; an effect the other way counts as inactive or inconclusive.

For assay [1], the target named is Ubiquitin carboxyl-terminal hydrolase 1 (Homo sapiens) (UniProt O94782). The experiment in a line: Inhibitors of USP1/UAF1: Pilot qHTS (AID 504865). Also: nearly all actives have a fitted effect of over 35% in size. Also: potency is read from the fitted curve at half-maximal effect. In a few lines: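 In 50mM HEPES pH 7.8 containing 0.5mM EDTA, 1mM TCEP, 0.1 mg/ml BSA and 0.01% Tween-20, 1nM USP1/UAF1 is exposed to compound for 15 min, then Ub-Rho (150nM final) is added and fluorescence is read over time.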
Ubiquitin carboxyl-terminal hydrolase 1 (Homo sapiens), sequence (O94782 whole entry, looked up): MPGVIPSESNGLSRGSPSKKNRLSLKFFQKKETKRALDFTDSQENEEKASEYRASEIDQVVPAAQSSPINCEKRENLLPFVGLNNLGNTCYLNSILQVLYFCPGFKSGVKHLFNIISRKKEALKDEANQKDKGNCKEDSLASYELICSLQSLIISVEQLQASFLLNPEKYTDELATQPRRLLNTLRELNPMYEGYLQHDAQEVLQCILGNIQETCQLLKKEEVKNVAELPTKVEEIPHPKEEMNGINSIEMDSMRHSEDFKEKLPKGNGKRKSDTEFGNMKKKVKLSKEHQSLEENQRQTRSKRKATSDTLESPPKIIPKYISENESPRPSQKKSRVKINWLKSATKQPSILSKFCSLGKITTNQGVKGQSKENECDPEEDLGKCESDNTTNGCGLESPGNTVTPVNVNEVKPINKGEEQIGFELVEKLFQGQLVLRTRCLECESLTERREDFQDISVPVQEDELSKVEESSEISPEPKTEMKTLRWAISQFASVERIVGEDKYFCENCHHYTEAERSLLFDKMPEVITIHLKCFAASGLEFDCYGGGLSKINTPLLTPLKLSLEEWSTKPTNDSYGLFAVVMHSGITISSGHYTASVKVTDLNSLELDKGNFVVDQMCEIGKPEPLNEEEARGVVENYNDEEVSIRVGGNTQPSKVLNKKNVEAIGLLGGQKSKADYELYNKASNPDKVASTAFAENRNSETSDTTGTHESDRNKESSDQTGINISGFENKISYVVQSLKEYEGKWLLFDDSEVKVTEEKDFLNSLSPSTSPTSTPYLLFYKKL

Assay [2] deals with DNA dC->dU-editing enzyme APOBEC-3G (Homo sapiens) (UniProt Q9HC16). The experiment in a line: qHTS for inhibitors of Vif-A3G interactions: Validation (AID 588379). In a few lines:
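Yellow fluorescence (Ex 488, Em 500-530) of Vif-coexpressing HeLa A3G-eYFP cells, scanned by Acumen cytometer, reports blocked A3G degradation. Cells plated at 700/well overnight at 37 deg C before compound addition, then a further overnight compound incubation at 37 deg C.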

A short description of assay [3]: qHTS for Inhibitors of Cell Surface uPA Generation: Validation Assay (AID 493164).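 Also: RAW 264.7 macrophage cells exposed to compound for 18 h.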 In a few lines: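 Compounds are titrated over seven points (2.45 nM–38.3 uM final) onto pre-plated RAW 264.7 cells and incubated for 18 h. Retained intracellular ATP, measured with ATP-Lite, indicates blocked lethal factor entry.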
On the technique in general: qHTS replaces the single test concentration by a dilution series.

Assay [4] deals with Peptidyl-prolyl cis-trans isomerase NIMA-interacting 1 (Homo sapiens) (UniProt Q13526). The experiment in a line: qHTS Validation Assay to Find Inhibitors of Pin1 (AID 504536; active = well fitted inhibition curve with a large enough effect in the polarisation, with a control signal flat, not every such curve was filed as active; the % refers to the polarisation). In short, it runs like this:
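Fluorescence polarization competition: compounds (titration) displace HiFluor-488-labeled Pin1-1b peptide from Pin1 (0.3 uM final) in pH 7.5 HEPES buffer with DTT, 10 min at room temperature; %Activity normalized to no-enzyme wells, curves fitted.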

Assay [5] deals with Phosphoglycerate kinase, glycosomal (Trypanosoma brucei brucei) (UniProt P07378). The assay can be described thus: qHTS Validation Assay to Find Inhibitors of Phosphoglycerate Kinase (AID 504547). In a few lines:
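Compounds are pinned into the substrate/PGK mixture, and GAPDH (100nM final) is added to start the reaction by producing 1,3-BPG. After 60 minutes at room temperature, Kinase-Glo Plus is added and luminescence is measured 10 minutes later.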

Assay [6] deals with phosphoglycerate mutase (Leishmania major) (UniProt Q4Q090). The assay can be described thus: qHTS Validation Assay to Find Inhibitors of Phosphoglycerate Mutase (AID 504548). Also: series mostly up to about 58 µM. In short, it runs like this:
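Lm PGAM at 1.25 nM final with substrate in 100 mM TEA pH 7.6, 5 mM MgCl2, 0.01% Tween-20; 45 min at room temperature. Kinase-GloPlus added, 10 min, end-point luminescence read.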

Assay [7] in a line: qHTS for Inhibitors of ATXN expression: Validation of Cytotoxic Assay (AID 588349). In short, it runs like this:
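Cytotoxicity counter-screen: HEK293 cells exposed to compound titrations, 72 hr, 37 degrees C. Read-out is intracellular ATP (CellTiter Glo luminescence) as a viability measure.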

Assay [8] can be described thus: qHTS for Inhibitors of ATXN expression: Validation (AID 588378). Also: nearly all actives have a fitted effect of over 75% in size. Also: potency is read from the fitted curve at half-maximal effect. In a few lines: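 Compounds were pinned onto attached HEK293 cells carrying an ATXN2-firefly luciferase construct and incubated 24 hrs at 37 degrees C. Each well then received a fluorescent viability reagent followed by luciferase substrate for end-point luminescence.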
For assay [9], the target named is Galactokinase (Homo sapiens) (UniProt P51570). The experiment in a line: qHTS Validation Assay for Inhibitors of Human Galactokinase (GALK) (AID 493189). In short, it runs like this:
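5 nM GALK / 100 uM galactose / 35 uM ATP, 20 mM HEPES pH8.0, 5 mM MgCl2, 60 mM NaCl, 1 mM DTT, 0.01% BSA (final). RT 1 h; Kinase-Glo Plus luminescence.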

The nature of assay [10]: Validation screen for small molecules that induce DNA re-replication in SW480 colon adenocarcinoma cells (AID 504364). In short, it runs like this: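 Read-out: total Hoechst intensity of nuclei by fluorescence scanning imager; hits raise the fraction of nuclei with elevated DNA content. Cells received compound for 48 hr at 37 C before a 40 min stain.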

DNA dC->dU-editing enzyme APOBEC-3G (Homo sapiens), sequence (Q9HC16 whole entry, looked up): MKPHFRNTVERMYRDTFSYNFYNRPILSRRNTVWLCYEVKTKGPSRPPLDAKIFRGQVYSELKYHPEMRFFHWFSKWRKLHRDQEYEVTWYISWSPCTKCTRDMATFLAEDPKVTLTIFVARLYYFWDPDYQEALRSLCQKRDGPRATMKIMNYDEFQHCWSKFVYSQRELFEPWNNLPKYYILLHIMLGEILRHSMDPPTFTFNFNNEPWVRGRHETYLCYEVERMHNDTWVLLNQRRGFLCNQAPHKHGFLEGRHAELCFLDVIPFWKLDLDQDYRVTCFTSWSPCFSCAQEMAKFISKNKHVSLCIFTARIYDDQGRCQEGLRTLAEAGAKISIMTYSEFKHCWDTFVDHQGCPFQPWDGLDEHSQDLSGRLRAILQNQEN
Phosphoglycerate kinase, glycosomal (Trypanosoma brucei brucei), sequence (P07378 whole entry, looked up): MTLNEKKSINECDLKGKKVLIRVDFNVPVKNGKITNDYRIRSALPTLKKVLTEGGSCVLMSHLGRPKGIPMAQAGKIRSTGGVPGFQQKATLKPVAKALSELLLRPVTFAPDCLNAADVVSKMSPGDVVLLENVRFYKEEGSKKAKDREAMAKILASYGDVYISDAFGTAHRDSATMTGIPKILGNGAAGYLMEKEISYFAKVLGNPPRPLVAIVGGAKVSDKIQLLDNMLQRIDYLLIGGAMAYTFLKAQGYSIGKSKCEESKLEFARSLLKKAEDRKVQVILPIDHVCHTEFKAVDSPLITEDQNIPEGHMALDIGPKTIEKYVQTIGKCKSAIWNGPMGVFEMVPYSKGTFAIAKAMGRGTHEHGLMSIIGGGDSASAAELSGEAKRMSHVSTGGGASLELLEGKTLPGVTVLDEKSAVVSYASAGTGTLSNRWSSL
phosphoglycerate mutase (Leishmania major), sequence (Q4Q090 1-553): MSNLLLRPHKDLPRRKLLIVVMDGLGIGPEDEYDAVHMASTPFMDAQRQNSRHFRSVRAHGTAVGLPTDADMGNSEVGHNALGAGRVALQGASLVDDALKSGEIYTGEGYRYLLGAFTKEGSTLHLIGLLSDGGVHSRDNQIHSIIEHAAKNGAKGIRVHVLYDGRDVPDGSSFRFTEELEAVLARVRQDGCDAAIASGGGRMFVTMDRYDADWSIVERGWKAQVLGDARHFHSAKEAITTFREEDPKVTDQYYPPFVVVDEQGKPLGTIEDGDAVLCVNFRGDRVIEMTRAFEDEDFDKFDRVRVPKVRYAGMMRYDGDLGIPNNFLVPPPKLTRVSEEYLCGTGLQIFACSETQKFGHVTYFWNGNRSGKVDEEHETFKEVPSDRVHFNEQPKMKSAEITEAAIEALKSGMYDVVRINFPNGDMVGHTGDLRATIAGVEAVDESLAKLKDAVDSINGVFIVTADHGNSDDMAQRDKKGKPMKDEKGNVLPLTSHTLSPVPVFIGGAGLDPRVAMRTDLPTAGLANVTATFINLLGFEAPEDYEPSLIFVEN
Peptidyl-prolyl cis-trans isomerase NIMA-interacting 1 (Homo sapiens), sequence (Q13526 whole entry, looked up): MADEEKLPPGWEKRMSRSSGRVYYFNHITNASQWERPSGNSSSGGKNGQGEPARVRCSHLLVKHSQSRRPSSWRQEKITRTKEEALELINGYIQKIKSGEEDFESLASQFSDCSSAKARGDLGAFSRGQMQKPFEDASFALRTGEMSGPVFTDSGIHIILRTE
Galactokinase (Homo sapiens), sequence (P51570 whole entry, looked up): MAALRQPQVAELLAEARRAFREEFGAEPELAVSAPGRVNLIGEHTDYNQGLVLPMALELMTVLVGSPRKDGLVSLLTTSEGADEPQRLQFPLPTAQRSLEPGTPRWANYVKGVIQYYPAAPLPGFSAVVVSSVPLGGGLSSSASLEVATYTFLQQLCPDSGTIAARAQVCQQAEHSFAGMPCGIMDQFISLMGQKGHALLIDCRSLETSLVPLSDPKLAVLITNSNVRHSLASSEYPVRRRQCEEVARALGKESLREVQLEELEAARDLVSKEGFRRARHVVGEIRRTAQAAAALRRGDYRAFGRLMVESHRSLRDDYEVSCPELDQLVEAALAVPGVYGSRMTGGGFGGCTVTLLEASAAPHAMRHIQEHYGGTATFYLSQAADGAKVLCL

In the case of `CC1C(=O)OC2C(O)C34C5CC(C(C)(C)C)C36C(OC(=O)C6O)OC4(C(=O)O5)C12O` (stereo not given), the Potency result in assay [1] is “inactive”. In addition, the compound was classed as inactive in assay [2].
As for `COc1ccnc(CS(=O)c2nc3ccc(OC(F)F)cc3[nH]2)c1OC` (stereo not given), in assay [1], the Potency result is “inactive”.
Regarding `Cc1cc(NC(=O)Nc2ccc(N(C)C)cc2)c2cc(F)cc(F)c2n1`, the Potency entry in assay [1] was “inactive”. For the same compound, in assay [2], the outcome was inactive.
As for `C[C@H]1O[C@@H](n2cc(F)c(=O)[nH]c2=O)[C@H](O)[C@H]1O`, the compound was called inactive in assay [3], in assay [4], in assay [5], in assay [6] and in assay [7]. For the same compound, the Potency result in assay [1] and in assay [8] was “inactive” throughout.
With `Nc1ccn([C@@H]2O[C@H](CO)[C@@H](O)[C@H]2O)c(=O)n1`, the Potency entry in assay [1] was “inactive”. Also, in assay [2], the call was inactive.
On to `CCCCC(C=O)NC(=O)C(CC(C)C)NC(=O)OCc1ccccc1` (stereo not given), for which the Potency result in [1] was “inactive”. In assay [2], the outcome was inactive.
In the case of `COc1c(C)c2c(c(O)c1CC=C(C)CCC(=O)OCCN1CCOCC1)C(=O)OC2`, the Potency result in assay [1] is “inactive”.
With `COc1ccc(CCN(C)CCCOc2ccc(S(=O)(=O)c3[nH]c4ccccc4c3C(C)C)cc2)cc1OC`, the result in [2] was inactive.
Turning to `CCNC(=O)[C@H]1O[C@@H](n2cnc3c(N)nc(NCCc4ccc(CCC(=O)O)cc4)nc32)[C@H](O)[C@H]1O`, the compound was classed as inactive in assay [9] and in [10].
Take `CN1CCN2c3ncccc3Cc3ccccc3C2C1` (stereo not given): the Potency result in assay [1] was “inactive”. In addition, the outcome in assay [2] was inactive.
As for `CC(C)CN(C[C@@H](O)[C@H](Cc1ccccc1)NC(=O)O[C@H]1CO[C@H]2OCC[C@H]21)S(=O)(=O)c1ccc(N)cc1`, the Potency entry in [1] is “inactive”.
Take `COc1nccc(-c2c(-c3ccc(F)cc3)ncn2C2CCC(O)CC2)n1` (stereo not given): the Potency result in assay [1] was “inactive”. Also, the compound was classed as inactive in [2].
In the case of `NCC1CCC(C(=O)O)CC1` (stereo not given), the Potency result in [1] was “inactive”.
On to `OC(c1cc(C(F)(F)F)nc2c(C(F)(F)F)cccc12)C1CCCCN1` (stereo not given), for which the Potency entry in assay [1] was “inactive”.
Regarding `O=c1cc(-c2ccc(O)c(O)c2)oc2cc(O)cc(O)c12`, the compound was called inactive in assay [2].
Consider `C=CCc1cccc(C=NNC(=O)CN2CCN(Cc3ccccc3)CC2)c1O`, for which the result in assay [3], in assay [4], in assay [5] and in assay [6] was inactive. In assay [8], the Potency was 3.55 µM (active).
On to `CC1(C)OC2CC3C4CC(F)C5=CC(=O)C=CC5(C)C4C(O)CC3(C)[C@]2(C(=O)CO)O1` (stereo not given in full), for which the Potency result in assay [1] was “inactive”.
For the compound `NS(=O)(=O)c1cc(Cl)c(Cl)c(S(N)(=O)=O)c1`, the Potency result in assay [1] is “inactive”.
For `CN1CC(=O)N2C(Cc3c([nH]c4ccccc34)[C@H]2c2ccc3c(c2)OCO3)C1=O` (stereo not given in full), the Potency entry in assay [1] is “inactive”.
As for `O=C(O)c1nc(=O)[nH]c(=O)[nH]1`, the Potency entry in [1] is “inactive”.
On the same count and under the same terms, to `CN[C@H]1[C@@H](O[C@@H]2[C@H](O[C@@H]3[C@@H](O)[C@@H](O)[C@@H](N=C(N)N)[C@@H](O)[C@@H]3N=C(N)N)O[C@H](C)[C@@]2(O)C=O)O[C@@H](CO)[C@@H](O)[C@H]1O` belongs “inactive”; to `COc1cc2c(cc1OC)CC(=O)N(CCCN(C)C[C@H]1Cc3cc(OC)c(OC)cc31)CC2`, “inactive”; to `Cc1cc2nc3c(=O)[nH]c(=O)nc-3n(CC(O)C(O)C(O)CO)c2cc1C` (stereo not given), 31.6 µM (active).
Turning to `CS(=O)(=O)c1ccc(C2=C(c3ccccc3)C(=O)OC2)cc1`, in assay [1], the Potency result is “inactive”.
Regarding `O=C1C(CCC(O)c2ccc(F)cc2)C(c2ccc(O)cc2)N1c1ccc(F)cc1` (stereo not given), in assay [1], the Potency result is “inactive”.
For `CCCCC[C@H](O)C=C[C@H]1[C@H](O)CC(=O)[C@H]1CCCCCCC(=O)O`, the Potency entry in assay [1] is “inactive”. Besides, in assay [2], the result was inactive.
For the compound `N#CC(c1ccc(Cl)cc1)c1c(Cl)cc(-n2ncc(=O)[nH]c2=O)cc1Cl` (stereo not given), the Potency in assay [1] was 79.4 µM (active).
Still for that read-out and setting: in the case of `CC(NCCc1ccc(O)cc1)C(O)c1ccc(O)cc1` (stereo not given) it was “inactive”; in that of `N#Cc1c(N(CC(=O)O)CC(=O)O)sc(C(=O)O)c1CC(=O)O`, “inactive”.
On to `Cc1ccc(NC(=O)c2cccc(N(C)C)c2)cc1NC(=O)c1ccc(O)cc1`, for which the Potency entry in [1] is “inactive”. For the same compound, the result in assay [2] was inactive.
As for `CN(C)CCN(Cc1ccc(Cl)cc1)c1ccccn1`, in assay [1], the Potency result is “inactive”.
